From PubChem BioAssay
DRD3 agonist: activates the human D3 dopamine receptor. P35462. D3R DiscoveRx beta-arrestin cells, luminescence, 90 min. max activation, %. hit rate 0.58% among 410,000; in the data active = max activation above about 30%; also: 0% is about no effect
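Agonist-mode cell screen: cells plated at 1500/well and incubated overnight at 37 °C, then exposed to library compounds for 90 min at 37 °C. Detection reagent was added for 30–60 min at room temperature, and luminescence was read.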
D1 antagonist: antagonists of human D1 dopamine receptor; HEK293 TREx D1 cells, calcium flux, dopamine EC80; stronger effect = lower value; P21728; activity change, negative = inhibition, % at 10 µM; hit rate 3.2% among 360,000; in the data active = activity change below about -30%; also: % is scaled to controls: 0 for no effect and ±100 for the full control effect
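Tetracycline-induced HEK293 T-REx cells with force-coupled D1 receptor were loaded with a no-wash calcium dye. Compound was added after a 10 s baseline and read kinetically for 180 s; EC80 dopamine was then added and calcium flux followed another 180 s.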
ERG Ets-DNA blk: inhibitors of human ERG Ets domain-DNA interaction; P11308; fluorescence polarization, His-ERG Ets domain / labelled DNA; Potency, µM (titrated, usually from 76.9 µM), without a hit: top-dose FP activity, negative = inhibition, actives largely listed as inhibitors; hit rate 0.028% among 370,000; AID 624246; active = well fitted inhibition curve with a large enough effect in the polarisation, with a control signal flat; the % refers to the polarisation;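 also: polarization taken with two DNA probes labelled with fluorescein and Texas red; potency is read from the fitted curve at half-maximal effect; % of control where 0% means no effect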
Target sequence (P11308 whole entry, looked up, the tested form may be a part): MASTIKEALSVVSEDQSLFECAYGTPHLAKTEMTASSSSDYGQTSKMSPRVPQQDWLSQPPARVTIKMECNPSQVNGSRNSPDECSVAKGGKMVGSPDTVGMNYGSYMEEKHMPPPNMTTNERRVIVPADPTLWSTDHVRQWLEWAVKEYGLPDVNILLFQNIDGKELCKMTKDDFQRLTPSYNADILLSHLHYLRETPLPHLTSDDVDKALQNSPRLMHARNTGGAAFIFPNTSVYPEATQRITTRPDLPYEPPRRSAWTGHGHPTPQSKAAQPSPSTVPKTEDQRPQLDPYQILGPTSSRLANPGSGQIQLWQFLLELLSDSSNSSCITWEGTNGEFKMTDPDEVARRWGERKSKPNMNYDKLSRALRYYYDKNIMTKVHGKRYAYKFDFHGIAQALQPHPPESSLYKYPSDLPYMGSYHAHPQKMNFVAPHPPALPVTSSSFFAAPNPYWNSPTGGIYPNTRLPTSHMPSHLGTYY
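His-tagged ERG Ets domain (1 uM in the protein solution; 300mM KCl, 50mM Tris-HCl, 1mM EDTA, 1mM DTT, pH 7.5) received compound, then a probe mix of 5 nM fluorescein-DNA and 100nM Texas-615-DNA. Fluorescence polarization was read for both dyes.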
D1 ag: agonists of human D1 dopamine receptor; HEK293 T-REx D1 cells, calcium flux, agonist mode; hit rate 1% among 360,000; activation, % at 2 µM; AID 504660; P21728; in the data active = activation above about 30%; also: 0% is about no effect
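Inducible HEK293 T-REx D1 cells, force-coupled to calcium signalling, were plated at 4000 cells/well with tetracycline and held overnight at 30 C. After no-wash calcium dye loading, compound-evoked calcium rise over 180 s flagged agonists.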
D3 antag: D3 dopamine receptor (human) antagonism | P35462 | D3R cells, DiscoveRx beta-arrestin luminescence, antagonist mode; stronger effect = lower value | max response, negative = inhibition, % | hit rate 2.5% among 360,000; in the data active = max response below about -50%; also: % is scaled to controls: 0 for no effect and ±100 for the full control effect
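Cells plated overnight at 1500 cells/well, then exposed to library compounds with dopamine controls for 90 minutes at 37 degrees C. DiscoveRx reagent added for 30–60 minutes at room temperature; luminescence read, quantitative HTS format.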
D1 potentiator: enhances dopamine response at the human D1 receptor; P21728; HEK293 TREx D1 cells, calcium flux, dopamine EC20 potentiation; potentiation, % at 10 µM; hit rate 0.036% among 360,000; AID 504651; in the data active = potentiation above about 30%; also: 0% is about no effect
Starred values were filed as active, the others as inactive. This is a sample that favours compounds with a hit; in the whole collection about 6.1% have one here.

CCN(CC)C(=O)[C@H]1CC(CC(=O)NCCCn2ccnc2)C(=O)N2CCc3c([nH]c4ccc(OC)cc34)[C@]12C (stereo not given in full) was read as DRD3 agonist 28, ERG Ets-DNA blk -15% and D3 antag 2.
`C[C@@H]1C=C[C@](Cc2ccccc2)(C(=O)NCC2CC2)N1C(=O)c1ccccc1` gave DRD3 agonist 2, D1 antagonist 26, ERG Ets-DNA blk 12%, D1 ag -3, D3 antag -2 and D1 potentiator -3.
For COCCCNC(=S)NC1CC2CCCC(C1)N2Cc1ccco1 (stereo not given) the results were DRD3 agonist -14, D1 antagonist -11, ERG Ets-DNA blk -10%, D1 ag 0, D3 antag -150* and D1 potentiator -8.
`COc1ccc(OC)c(-n2c(=S)[nH]c3c(sc(=S)n3-c3ccccc3C)c2=O)c1` gave DRD3 agonist -5, D1 antagonist 1, ERG Ets-DNA blk -9%, D1 ag 1, D3 antag -20 and D1 potentiator 0.
For CCOc1ccc2noc3c2c1C(=O)c1ccccc1-3 the results were DRD3 agonist 1, D1 antagonist -24, ERG Ets-DNA blk 4%, D1 ag 98*, D3 antag 12 and D1 potentiator 2.
CCC(C)c1ccc(NC(=S)Nc2ccc(OC)cc2C)cc1 (stereo not given) was read as DRD3 agonist 23, D1 antagonist 1, ERG Ets-DNA blk 9%, D1 ag 9, D3 antag -133* and D1 potentiator -12.
`O=C(OCn1ncc(Cl)c(Cl)c1=O)c1ccccc1Cl` gave DRD3 agonist -9, D1 antagonist -7, ERG Ets-DNA blk -16%, D1 ag 3, D3 antag -70* and D1 potentiator -3.
Screening O=C(CCCOc1ccccc1)Nc1ccc(Cl)c(S(=O)(=O)N2CCOCC2)c1 returned DRD3 agonist 8, ERG Ets-DNA blk 6% and D3 antag -2.
COC(=O)c1cc2nc(-c3ccc(OC)c(OC)c3)cc(C(F)(F)F)n2n1 was read as DRD3 agonist 0, D1 antagonist 6, ERG Ets-DNA blk 0%, D1 ag 1, D3 antag -70* and D1 potentiator 0.
CN(C)c1ccc(C(=S)N2CCN(Cc3ccccc3)CC2)cc1 was read as DRD3 agonist -19, D1 antagonist 11, ERG Ets-DNA blk -2%, D1 ag 0, D3 antag -50* and D1 potentiator -4.
Cc1ccc(CNc2ccc(-c3nc(-c4cccnc4)no3)cc2[N+](=O)[O-])cc1 was read as DRD3 agonist 1, D1 antagonist -13, ERG Ets-DNA blk 1%, D1 ag 20 and D1 potentiator -3.
COc1ccc(C2CC(c3ccc4ccccc4c3)=NN2C(=O)CNC2CCCCC2)cc1 (stereo not given) was read as DRD3 agonist 1, D1 antagonist 17, ERG Ets-DNA blk 14%, D1 ag 32*, D3 antag -4 and D1 potentiator 1.
Screening COC(=O)C[C@@H]1C[C@H]2c3cc(NS(=O)(=O)c4ccccc4)ccc3O[C@H]2[C@@H](CO)O1 returned DRD3 agonist 1 and D3 antag 10.
`O=C(Nc1cccc(-c2ccc(N3CCCCC3)nn2)c1)C(F)(F)F` gave DRD3 agonist -1, D1 antagonist -33*, ERG Ets-DNA blk -7%, D1 ag 12, D3 antag -20 and D1 potentiator -11.
Screening COc1ccccc1CNC(=O)Cc1csc2nc(-c3ccccc3)cn12 returned DRD3 agonist 6, D1 antagonist -35*, ERG Ets-DNA blk -3%, D1 ag -2 and D1 potentiator -3.
Screening CCC(C)NC(=O)c1ccc(NS(=O)(=O)c2ccc3[nH]c(=O)[nH]c3c2)cc1 (stereo not given) returned DRD3 agonist 6, D1 antagonist -33*, ERG Ets-DNA blk 13%, D1 ag 1, D3 antag 21 and D1 potentiator -3.
